Out of some 62,000 compounds screened, about 120 (0.19%) were called active. Shown is part of a subset that was picked to be rich in actives. A number with no mark means an inactive call. Cut-off read from the data, not from the text of the source: active = inhibition above about 20% (passing the limit was not always enough); inactive = the rest.
The molecules below were run against Coagulation factor XI (Homo sapiens) (UniProt P03951) (assay: human factor XIa inhibition by mixtures – biochemical, 10-compound mixtures, primary screen (AID 680;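 note: each value is inhibition by a whole ten-compound pool holding the compound; 0% = enzyme with no mixture and 100% = wells lacking enzyme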)). Settings: purified FXIa, fluorogenic substrate, pooled mixtures; at 5 µM; active compounds read high.
Chain of Coagulation factor XI (Homo sapiens) (P03951 19-387 limits assumed): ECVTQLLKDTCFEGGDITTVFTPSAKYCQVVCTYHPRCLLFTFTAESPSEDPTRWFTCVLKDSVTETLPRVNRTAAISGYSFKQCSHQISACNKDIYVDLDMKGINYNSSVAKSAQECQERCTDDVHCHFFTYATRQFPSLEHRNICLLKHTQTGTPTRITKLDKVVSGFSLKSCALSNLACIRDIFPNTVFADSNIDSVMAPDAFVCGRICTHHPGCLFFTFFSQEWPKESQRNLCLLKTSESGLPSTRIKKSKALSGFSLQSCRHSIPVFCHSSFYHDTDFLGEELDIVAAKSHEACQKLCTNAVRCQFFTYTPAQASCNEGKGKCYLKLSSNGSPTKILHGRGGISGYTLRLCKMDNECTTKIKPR
Chain of Coagulation factor XI (Homo sapiens) (P03951 388-625 limits assumed): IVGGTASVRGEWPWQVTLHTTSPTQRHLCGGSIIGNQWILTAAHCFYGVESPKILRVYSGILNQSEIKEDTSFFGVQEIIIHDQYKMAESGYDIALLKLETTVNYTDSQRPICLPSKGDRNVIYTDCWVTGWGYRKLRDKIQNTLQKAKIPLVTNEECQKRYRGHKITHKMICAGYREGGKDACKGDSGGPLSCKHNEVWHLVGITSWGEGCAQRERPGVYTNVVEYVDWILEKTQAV
Molecule COC(C)(C)[C@]12CC(O)(C(C)C)ON1[C@H]1CCCCC1N2O (some centres not stated) has an inhibition of -9.49%. With CCn1c(SCCC(C)C)nnc1-c1c[nH]c2ccccc12 the inhibition was 27.8% (active). Molecule CCOC(=O)Cn1c(CN(Cc2ccccc2)Cc2ccccc2)nc2c1c(=O)[nH]c(=O)n2C has an inhibition of -7.29%. For CCc1ccccc1NC1c2ccccc2C(=O)N1c1cccnc1 (configuration not stated), the inhibition was -0.145%. For CCc1ccccc1N(CC(=O)NCCSCc1ccco1)S(C)(=O)=O, the inhibition was -9.75%. For COC(=O)C1=C(C)N(C)C(C)=C(C(=O)OC)C1c1cccc(Br)c1, the inhibition was 4.43%. Cc1cc(C)c2c(n1)nn1c(-n3ccnc3)cc(C)nc21 was tested, and the inhibition was 4.82%. CC1COC2C(O1)N(S(C)(=O)=O)CCN2S(C)(=O)=O (configuration not stated) gave an inhibition of 1.71%. In the case of CC1(C)Oc2ccc(C(=O)N3CCOCC3)cc2N(CC(=O)Nc2ccccc2)C1=O, the inhibition is reported as 7.31%. O=C1OC(NC(=O)c2ccccc2)C(N2CCOCC2)=C1Cl (configuration not stated) was tested, and the inhibition was 1.5%. For COC(=O)[C@@H](NC(=O)NCc1cccc(OC)c1)C(C)C, the inhibition was -1.25%. Molecule N#CC(C(N)=O)=C1CCC2(CC1)OCCCCO2 has an inhibition of 4.44%. COc1ccc(N2CCN(C(=O)CSc3nnc4ncccn34)CC2)cc1 showed an inhibition of 3.9%. CCOC(=O)c1sc(/N=C/Nc2nc(C)c(C(=O)OCC)s2)nc1C showed an inhibition of 5.51%. Molecule CCOC(=O)Nc1ccccc1N1C(=O)c2ccccc2C1=O has an inhibition of 7.59%. O=C(CSc1nnc(-c2ccco2)o1)NCC(=O)c1ccccc1 gave an inhibition of 10.1%. For CCN1C(=O)/C(=C2\SC(N3CCCCC3)=NC2=O)c2ccccc21, the inhibition was -7.47%. In the case of Cc1cccc(NC(=O)C2CCCN2S(=O)(=O)c2ccc(F)cc2)c1C (configuration not stated), the inhibition is reported as 23.4% (active). CC(C)(C)Oc1ncc(Br)c(OC(C)(C)C)n1 was tested, and the inhibition was -2.49%. With Cn1c(NC(=O)c2ccco2)c(-c2ccccc2Cl)c(=O)c2ccccc21 the inhibition was 7.49%. CN1CCN(C(=O)c2ccc(NS(=O)(=O)c3ccccc3)cc2)CC1 was tested, and the inhibition was 1.27%. In the case of COc1cccc2c(=O)n(CC(=O)N3CCCCCC3)ccc12, the inhibition is reported as -15.3%. O=C(Cn1nnc(-c2ccc(CN3CCOCC3)cc2)n1)NC1CCCCC1 gave an inhibition of 4.01%. Work on CC(C)CCNC(=O)CCNS(=O)(=O)c1ccc(Cl)cc1 yielded an inhibition of 6.13%. CCN(CC)CCCNC(=O)c1cc(-c2cccc(Cl)c2)on1 gave an inhibition of 5.02%. In the case of Cc1cccc2c1N(CC(=O)OC(C)C)C(=O)C2=O, the inhibition is reported as 1.41%. For COC(=O)CCNc1ccc2c(c1)OCCO2, the inhibition was -1.79%. For Cc1nc2nc[nH]n2c(=O)c1NC(=O)c1cccc(OCC(C)C)c1, the inhibition was 8.27%. With O=C(CSc1nnc2scc(-c3ccc(F)cc3)n12)NCc1ccco1 the inhibition was 2.54%. CN(Cc1ccccc1)Cc1ccccc1F gave an inhibition of 11%. Work on COc1ccc(C2N=C(N)N=C(N)N2c2ccccc2)cc1OC (configuration not stated) yielded an inhibition of 1.53%. CCC(=O)c1ccc(OCC(O)CN2C(=O)NC(C)(C)C2=O)cc1 (configuration not stated) showed an inhibition of 11.4%. Work on CCOC(=O)c1c(C)nc(-c2ccccc2)nc1NC(=O)C(C)C yielded an inhibition of 5.54%. CC(C)(C)c1csc(NC2=NS(=O)(=O)c3ccccc32)n1 showed an inhibition of 0.915%. Molecule COc1ccc(S(=O)(=O)N2CCCC(C(=O)N3CCN(C)CC3)C2)cc1C (configuration not stated) has an inhibition of 8.05%. CCOc1ccccc1NC(=O)C1CCN(S(=O)(=O)c2c(C)nn(C)c2C)CC1 was tested, and the inhibition was 9%. In the case of CCC(=O)Nc1ccc(C(=O)CSc2nnc(CNc3ccc(Cl)cc3)o2)cc1OC, the inhibition is reported as 1.04%. Cc1oc(-c2cccc(Cl)c2)[n+]([O-])c1C showed an inhibition of 1.39%. COC(=O)c1cc(NC2c3ccccc3C(=O)N2c2ccc(Cl)cn2)cc(C(=O)OC)c1 (configuration not stated) gave an inhibition of 3.54%. Molecule CCCCCCC(=O)N(O)C1CC(=O)N(c2ccccc2)C1=O (configuration not stated) has an inhibition of 1.64%. Work on Fc1ccc(-c2nnc(CSc3nnc(-c4ccc5c(c4)OCO5)o3)o2)cc1 yielded an inhibition of 0.485%. In the case of O=C1CC2(CCCCC2)Oc2ccc(OCC(=O)N3CCOCC3)cc21, the inhibition is reported as 4.52%. Work on COc1ccc(NC(=O)c2c(SC)nsc2SC)cc1 yielded an inhibition of 4.24%. Work on Cc1c2cn[nH]c(=O)c2c(C)n1Cc1ccc(F)cc1 yielded an inhibition of 3.31%. For Cc1ccc(C(=O)O)cc1S(=O)(=O)NCC1CCCO1 (configuration not stated), the inhibition was 8.82%. Molecule CCOC(=O)C(C(=O)OCC)C(C#N)c1ccccc1 (configuration not stated) has an inhibition of 3.99%. In the case of O=S(=O)(c1cccc(-c2nnc(SC(F)F)n2-c2ccccc2)c1)N1CCCCC1, the inhibition is reported as 6.38%. For O=C(O)CN(Cc1ccco1)S(=O)(=O)c1ccccc1, the inhibition was 2.68%. Molecule CC1CN(c2cc(=O)n(-c3cccc(Br)c3)c(=O)[nH]2)CC(C)O1 (configuration not stated) has an inhibition of 6.23%. For O=C(c1cccc2ccccc12)N1CCN(c2ccccc2F)CC1, the inhibition was -1.32%. Work on Cc1cnc(C(=O)OCC(=O)Nc2ccc(Cl)cc2Cl)cn1 yielded an inhibition of 6%. Molecule CCn1cc(C(=O)NCC2CCCO2)c(=O)c2cc(S(=O)(=O)N3CCCCC3)ccc21 (configuration not stated) has an inhibition of 2.28%. Work on O=C(Nc1ccc(-c2nnc(-c3ccccc3)o2)cc1)C1CCCO1 (configuration not stated) yielded an inhibition of 9.26%. With COC(=O)c1ccc(CN(c2ccccc2OC)S(=O)(=O)c2cccs2)o1 the inhibition was -7.66%. With COc1ccc2c(CC(=O)Nc3nnc(C4CC4)s3)coc2c1 the inhibition was 4.86%. For Cc1cccc(Cn2c(N3CCN(c4ccccc4)CC3)nc3c2c(=O)n(C)c(=O)n3C)c1, the inhibition was -1.79%. For CCOC(=O)NC(C(F)(F)F)(C(F)(F)F)P(=O)(c1ccccc1)c1ccccc1, the inhibition was 22.6% (active). Molecule CC(C)(C)c1ccc(C(=O)NCCC(=O)NCc2ccco2)cc1 has an inhibition of 3.48%. CN1CCN(c2cc(=O)n(-c3ccc(Cl)cc3)c(=O)[nH]2)CC1 gave an inhibition of -10.3%. In the case of CCOC(=O)Cn1c(N)c(C(=O)OC)sc1=S, the inhibition is reported as -0.995%. CN(C)CCNC(CC(=O)Nc1ccc(Cl)c(Cl)c1)C(=O)O (configuration not stated) showed an inhibition of 0.68%. Molecule Cc1ccc(S(=O)(=O)N2CCCC2C(=O)NCc2ccco2)cc1 (configuration not stated) has an inhibition of 3.07%. Molecule CCOC(=O)N1CCC(Nc2c(NCCCN3CCN(c4ccc(OC)cc4)CC3)c(=O)c2=O)CC1 has an inhibition of 12.6%. Cc1cc(C(=O)N2CCN(c3ccccn3)CC2)c(C)o1 was tested, and the inhibition was 8.12%. In the case of COc1ccc(-c2n[nH]c(C)c2-c2ccc(OC)c(OC)c2)c(O)c1, the inhibition is reported as 5.75%. With COc1ccc(CN2C(=O)CN=C2Nc2ccc(C)cc2C)cc1 the inhibition was 9.03%. For CCOC(=O)N1CCN(C(=O)CSc2nnc(-c3c[nH]c4ccccc34)n2CCOC)CC1, the inhibition was 6.18%. In the case of COc1ccc(CCNC(=O)C2CCCN(Cc3nc(-c4cccc(Cl)c4)oc3C)C2)cc1OC (configuration not stated), the inhibition is reported as 10.1%. Cc1ccc(-c2csc3nnc(SCC(=O)NCc4ccco4)n23)cc1 was tested, and the inhibition was 25.9% (active). In the case of CN(CCCC(=O)Nc1nccs1)S(=O)(=O)c1ccc(Cl)cc1, the inhibition is reported as 2.62%. CCC(=O)c1cc2c(cc1NC(=O)c1cccs1)OCCO2 was tested, and the inhibition was 1.74%. O=C(c1ccccc1)c1ccc2nc(N3CCCCC3)c3nncn3c2c1 showed an inhibition of 5.07%. For COc1ccc(CSc2nc(N3CCOCC3)c3c(c2C#N)CC(C)(C)OC3)cc1, the inhibition was -0.245%. COc1ccc(CCN2C(=O)c3[nH]nc(-c4ccccc4O)c3C2c2ccc(C)cc2)cc1OC (configuration not stated) showed an inhibition of 8.98%. CCOc1ccc(/C(O)=C2/C(=O)C(=O)N(Cc3cccnc3)C2c2ccc(N(C)C)cc2)c(C)c1 (configuration not stated) gave an inhibition of -2.04%. For CCC(CC)C(=O)Nc1cc(C(=O)OC)cc(C(=O)OC)c1, the inhibition was -1.44%. Work on N#CCCn1ncc2ccccc21 yielded an inhibition of -0.96%. With CCOC(=O)C1CCN(C(=O)Cc2c(C(=O)O)[nH]c3ccccc23)CC1 the inhibition was 6.1%. CCOC(=O)CSc1nnc(CNC(=O)Cc2ccccc2)n1-c1ccccc1OC was tested, and the inhibition was 13.1%. CCOC(=O)Cn1c(=O)oc2cc(S(=O)(=O)NCC3CCCO3)ccc21 (configuration not stated) showed an inhibition of 5.99%. With O=C(Nc1nnc(CCc2ccccc2)s1)C1CCCO1 (configuration not stated) the inhibition was 21.3% (active). Molecule COc1ccc(CCN2CNc3c(c(=O)n(C)c(=O)n3C)C2)cc1OC has an inhibition of 10.4%. Work on COc1cccc(-n2cc3c(c2-c2ccccc2)c(=O)n(C)c(=O)n3C)c1 yielded an inhibition of 3.95%. Work on COc1ccc(CCNS(=O)(=O)c2ccc(C(=O)NCc3ccco3)cc2)cc1OC yielded an inhibition of 2.31%. Cn1c(SCC(=O)OC2CCCCC2)nnc1-c1ccc(S(=O)(=O)N2CCCC2)cc1 showed an inhibition of -4.25%. In the case of CN(C)CCCNC(=O)c1ccc2[nH]c3ccccc3c2c1, the inhibition is reported as 3.52%. In the case of Cc1sc2c(c1C)c(=O)n(-c1ccccc1)c1nncn21, the inhibition is reported as 0.14%. Work on N=c1c2c3c(sc2ncn1CCCN1CCOCC1)CCCCC3 yielded an inhibition of 42.3%. Cc1cc(NC(=O)CCC(=O)N(c2ccccc2)C(C(=O)NC2CCCC2)c2ccncc2)no1 (configuration not stated) gave an inhibition of 10%. With COc1ccc(C)cc1NC(=O)CSc1nc(SC)ns1 the inhibition was 6.14%. O=C(CSc1nnc(-c2cccs2)n1-c1ccccc1)N1CCN(C(=O)c2ccco2)CC1 gave an inhibition of -14.5%. CN(C)S(=O)(=O)c1ccc(Oc2ccc(S(=O)(=O)N(C)C)cc2)cc1 was tested, and the inhibition was 7.21%. COc1cc2cc(CN(CCN3CCCC3)C(=O)Nc3ccccc3Cl)c(=O)[nH]c2cc1OC was tested, and the inhibition was 2.35%. Work on Cc1csc(NC(=O)NC2(C(F)(F)F)Oc3ccccc3O2)n1 yielded an inhibition of 0.345%. COC(=O)CNS(=O)(=O)c1ccc(Cc2ccc(S(=O)(=O)NCC(=O)OC)cc2)cc1 was tested, and the inhibition was 13.4%. For CCSc1nc2c(c(=O)[nH]1)C(c1cccnc1)C(C(=O)OC(C)C)=C(C)N2 (configuration not stated), the inhibition was 7.07%. Work on O=C(Cn1nc(Cc2cccnc2)c2ccccc2c1=O)NCC1CCCO1 (configuration not stated) yielded an inhibition of 1.16%.
